Results filed as inconclusive are left out. Calls of active or inactive are those of the source. Calls follow the shape of the dose curve; as a rule, active = well fitted cell-killing curve with a large enough effect; inconclusive = small, poorly fitted or top-dose-only effect, or effect the other way; inactive = no such curve, though single readings can be large or run the other way.
Assay: Quantitative highthroughput screen to assess conditional lethalithy of SEM cells grown in Human Plasma-Like Medium with dialyzed fetal bovine serum (HPLM+ds) (AID 1963882)
Details: SEM B-ALL cells in HPLM+ds, CellTiter-Glo viability, 48 h; series mostly up to 45.8 µM; viability: at the top concentration
Outline: (§1)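 Each medium arm—HPLM with 10% dialyzed FBS, or RPMI1640 with 5 mM glucose and 10% untreated or dialyzed FBS—was screened against an 11-point, 3-fold compound titration for 48 h at 37 °C, with CellTiter-Glo luminescence as endpoint.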
Also: nearly all actives have a fitted effect of over 35% in size.
Potency is read from the fitted curve at half-maximal effect.

Row | Structure (SMILES) | Potency | viability
1 | COc1cc2nc(-c3cc(F)ccc3O)nc(N[C@@H]3CNC[C@@H]3C(C)(C)O)c2cc1OC | 0.332 µM (active) | 
2 | CC(C)=CCCC(C)=CCCC(C)=CCSc1ccccc1C(=O)O | 6.62 µM (active) | 
3 | CS(=O)(=O)Oc1ccc2c(NC(N)=O)c(C(=O)c3ccc(Cl)cc3Cl)oc2c1 |  | 102% (inactive)
4 | CN(C)CCOc1ccc(C(=C(CCCl)c2ccccc2)c2ccccc2)cc1 | 5.9 µM (active) | 
5 | Fc1ccc([C@@H]2CCNC[C@H]2COc2ccc3c(c2)OCO3)cc1 | 14.8 µM (active) | 
6 | O=C(Nc1ccccc1)Nc1ccc(-c2ccc(C(=O)[C@H]3CCC[C@H]3C(=O)O)cc2)cc1 |  | 108% (inactive)
7 | CO[C@@H]1[C@@H](O)[C@H](O)[C@@H](n2c3c(Cl)cccc3c3c4c(c5c6cccc(Cl)c6[nH]c5c32)C(=O)NC4=O)O[C@@H]1CO | 0.59 µM (active) | 
8 | Cc1cc(=O)c2c(O)c3c(O)cc(=O)c4c3c3c(cc(O)c1c23)C(C)(C)C=4O |  | 80.8% (inactive)
9 | NC(=O)c1cnc(N[C@@H]2CCCC[C@@H]2N)nc1Nc1cccc(-n2nccn2)c1 | 11.7 µM (active) | 
10 | CO[C@H]1/C=C\O[C@@]2(C)Oc3c(C)c(O)c4c(O)c(c5c(nc6cc(C)ccn65)c4c3C2=O)NC(=O)C(C)=CC=C[C@H](C)[C@H](O)[C@@H](C)[C@@H](O)[C@@H](C)[C@H](OC(C)=O)[C@H]1C | 18.7 µM (active) | 
11 | CO[C@H]1C[C@@H]2CC[C@@H](C)[C@@](O)(O2)C(=O)C(=O)N2CCCC[C@@H]2C(=O)O[C@H]([C@H](C)C[C@@H]2CC[C@H](OCCO)[C@H](OC)C2)CC(=O)[C@H](C)C=C(C)[C@@H](O)[C@@H](OC)C(=O)[C@H](C)C[C@H](C)C=CC=CC=C1C | 0.59 µM (active) | 
12 | CC(C)[N+]1(C)[C@@H]2CC[C@H]1CC(OC(=O)C(CO)c1ccccc1)C2 (stereo partly drawn) | 9.35 µM (active) | 
13 | Cc1cn2c(-c3cn[nH]c3)cnc2c(Nc2ccc(C(=O)N3CCNCC3)cc2F)n1 | 13.2 µM (active) | 
14 | CCOc1ccn(-c2ccc(F)cc2)c(=O)c1C(=O)Nc1ccc(Oc2ccnc(N)c2Cl)c(F)c1 | 1.48 µM (active) | 
15 | CC(C)N(CC[C@H](c1ccccc1)c1cc(CO)ccc1O)C(C)C |  | 85.8% (inactive)

Assay: Quantitative highthroughput screen to assess conditional lethalithy of SEM cells grown in RPMI1640 with unreated serum (RPMI+s) (AID 1963883);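 as to viability: 100% = DMSO wells and 0% = empty wells without cells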
Details: SEM B-ALL cells, CellTiter-Glo viability, 48 h; series mostly up to 45.8 µM; viability: at the top concentration
Outline: as §1

Row | Structure (SMILES) | Potency | viability
16 | COc1cc2nc(-c3cc(F)ccc3O)nc(N[C@@H]3CNC[C@@H]3C(C)(C)O)c2cc1OC | 0.469 µM (active) | 
17 | C[C@@H](Oc1cc(-c2cnn(C3CCNCC3)c2)cnc1N)c1c(Cl)ccc(F)c1Cl | 9.35 µM (active) | 
18 | CC(C)=CCCC(C)=CCCC(C)=CCSc1ccccc1C(=O)O | 6.62 µM (active) | 
19 | CCCCC[C@H](O)C=C[C@H]1[C@H](O)CC(=O)[C@H]1CCCCCCC(=O)O | 4.18 µM (active) | 
20 | CS(=O)(=O)Oc1ccc2c(NC(N)=O)c(C(=O)c3ccc(Cl)cc3Cl)oc2c1 |  | 98.4% (inactive)
21 | C[C@@H](Oc1ccc2[nH]nc(C=Cc3cnn(CCO)c3)c2c1)c1c(Cl)cncc1Cl | 0.264 µM (active) | 
22 | CN(C)CCOc1ccc(C(=C(CCCl)c2ccccc2)c2ccccc2)cc1 | 3.32 µM (active) | 
23 | O=C(Nc1ccccc1)Nc1ccc(-c2ccc(C(=O)[C@H]3CCC[C@H]3C(=O)O)cc2)cc1 |  | 113% (inactive)
24 | C[C@]12CC[C@@H]3c4ccc(O)cc4CC[C@H]3[C@H]1CC[C@H]2O | 18.7 µM (active) | 
25 | CO[C@@H]1[C@@H](O)[C@H](O)[C@@H](n2c3c(Cl)cccc3c3c4c(c5c6cccc(Cl)c6[nH]c5c32)C(=O)NC4=O)O[C@@H]1CO | 0.235 µM (active) | 
26 | Cc1cn2c(-c3cn[nH]c3)cnc2c(Nc2ccc(C(=O)N3CCNCC3)cc2F)n1 | 14.8 µM (active) | 
27 | CCOc1ccn(-c2ccc(F)cc2)c(=O)c1C(=O)Nc1ccc(Oc2ccnc(N)c2Cl)c(F)c1 | 3.32 µM (active) | 

Assay: Quantitative highthroughput screen to assess conditional lethalithy of SEM cells grown in RPMI1640 with dialyzed fetal bovine serum (RPMI+ds) (AID 1963884);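 as to viability: 100% = DMSO control wells and 0% = empty wells without cells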
Details: SEM B-ALL cells, RPMI+dialyzed FBS, CellTiter-Glo viability, 48 h; series mostly up to 45.8 µM; viability: at the top concentration
Outline: as §1

Row | Structure (SMILES) | Potency | viability
28 | CC(C)=CCCC(C)=CCCC(C)=CCSc1ccccc1C(=O)O | 11.8 µM (active) | 
29 | Fc1ccc([C@@H]2CCNC[C@H]2COc2ccc3c(c2)OCO3)cc1 | 14.8 µM (active) | 
30 | O=C(Nc1ccccc1)Nc1ccc(-c2ccc(C(=O)[C@H]3CCC[C@H]3C(=O)O)cc2)cc1 |  | 121% (inactive)
31 | C[C@]12CC[C@@H]3c4ccc(O)cc4CC[C@H]3[C@H]1CC[C@H]2O | 20.9 µM (active) | 
32 | CO[C@@H]1[C@@H](O)[C@H](O)[C@@H](n2c3c(Cl)cccc3c3c4c(c5c6cccc(Cl)c6[nH]c5c32)C(=O)NC4=O)O[C@@H]1CO | 0.469 µM (active) | 
33 | Cc1cc(=O)c2c(O)c3c(O)cc(=O)c4c3c3c(cc(O)c1c23)C(C)(C)C=4O |  | 86.9% (inactive)
34 | CO[C@H]1/C=C\O[C@@]2(C)Oc3c(C)c(O)c4c(O)c(c5c(nc6cc(C)ccn65)c4c3C2=O)NC(=O)C(C)=CC=C[C@H](C)[C@H](O)[C@@H](C)[C@@H](O)[C@@H](C)[C@H](OC(C)=O)[C@H]1C | 14.8 µM (active) | 
35 | CN1CCN(CCCN2c3ccccc3Sc3ccc(Cl)cc32)CC1 |  | 84.2% (inactive)
36 | CCOC(=O)N1CCN([N+]([O-])=NOc2ccc([N+](=O)[O-])cc2[N+](=O)[O-])CC1 | 4.69 µM (active) | 
37 | CCOc1ccn(-c2ccc(F)cc2)c(=O)c1C(=O)Nc1ccc(Oc2ccnc(N)c2Cl)c(F)c1 | 2.09 µM (active) | 
38 | CC(C)N(CC[C@H](c1ccccc1)c1cc(CO)ccc1O)C(C)C |  | 96.1% (inactive)

From PubChem BioAssay (NCATS)
